# Measured values: PubChem BioAssay (NCATS)
# Results filed as inconclusive are left out. Active and inactive are the calls of the source. Calls follow the shape of the dose curve; as a rule, active = well fitted cell-killing curve with a large enough effect; inconclusive = small, poorly fitted or top-dose-only effect, or effect the other way; inactive = no such curve, though single readings can be large or run the other way.
# Experiments:
# [1] = Quantitative High-Throughput drug screen in 47 multiple myeloma cell lines against the NCATS MIPE library collection: Delta47_JCRB cell viability assay (AID 1918925; also: nearly all actives have a fitted effect of over 45% in size; also: potency is read from the fitted curve at half-maximal effect); settings: Delta47 myeloma viability, CellTiter-Glo ATP, 48 h; series mostly up to 45.8 µM
# Method in brief: (§1)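 Primary qHTS used for cherry-picking: cells at 500/well, library compounds for 48 h (37C, 5% CO2), luminescent ATP assay.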
# [2] = Quantitative High-Throughput drug screen in 47 multiple myeloma cell lines against the NCATS MIPE library collection: AMO1_DSMZ cell viability assay (AID 1918927; also: nearly all actives have a fitted effect of over 30% in size; also: potency is read from the fitted curve at half-maximal effect); settings: AMO1 myeloma cells viability, CellTiter-Glo ATP luminescence, 48 h; series mostly up to 45.8 µM
# Method in brief: as §1
# [3] = Quantitative High-Throughput drug screen in 47 multiple myeloma cell lines against the NCATS MIPE library collection: ARD_JJKsccE7 cell viability assay (AID 1918929; also: potency is read from the fitted curve at half-maximal effect); settings: ARD myeloma cell line viability, CellTiter-Glo, 48 h; series mostly up to 45.8 µM
# Method in brief: as §1
# [4] = Quantitative High-Throughput drug screen in 47 multiple myeloma cell lines against the NCATS MIPE library collection: KMM1_JCRB cell viability assay (AID 1918960); settings: KMM1 myeloma viability, CellTiter-Glo ATP luminescence, 48 h; series mostly up to 45.8 µM; also: nearly all actives have a fitted effect of over 30% in size; also: potency is read from the fitted curve at half-maximal effect;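 as to viability (% of DMSO): 100% = DMSO-treated cells and 0% = medium-only wells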
# Method in brief: (§2)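 ATP readout (CellTiter-Glo), 48 h drug incubation, 37 °C/5% CO2, 500 cells per well; normalisation to DMSO (100%) and media-only (0%) controls.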
# [5] = Quantitative High-Throughput drug screen in 47 multiple myeloma cell lines against the NCATS MIPE library collection: Karpas417_ECACC cell viability assay (AID 1918961); settings: Karpas417 myeloma viability, CellTiter-Glo ATP luminescence, 48 h; viability (% of DMSO): at 45.8 µM (top of the series); also: potency is read from the fitted curve at half-maximal effect
# Method in brief: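 qHTS of the MIPE 4.0 collection: 500 myeloma cells/well, 48 h drug exposure at 37C in 5% CO2, then CellTiter-Glo for 5 min at room temperature before luminescence reading.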
# [6] = Quantitative High-Throughput drug screen in 47 multiple myeloma cell lines against the NCATS MIPE library collection: Karpas620_DSMZ cell viability assay (AID 1918959); settings: Karpas620 myeloma viability, CellTiter-Glo ATP luminescence, 48 h; series mostly up to 45.8 µM; also: nearly all actives have a fitted effect of over 30% in size; also: potency is read from the fitted curve at half-maximal effect
# Method in brief: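 Inhibition of cell viability is measured here. Each line was plated at 500 cells per well, treated with MIPE 4.0 drugs, kept 48 hours at 37C, then assayed for ATP content by CellTiter-Glo luminescence.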
# [7] = Quantitative High-Throughput drug screen in 47 multiple myeloma cell lines against the NCATS MIPE library collection: EJM_DSMZ cell viability assay (AID 1918926; also: nearly all actives have a fitted effect of over 30% in size; also: potency is read from the fitted curve at half-maximal effect); settings: EJM myeloma cell viability, CellTiter-Glo ATP, 48 h; series mostly up to 45.8 µM
# Method in brief: as §1
# [8] = Quantitative High-Throughput drug screen in 47 multiple myeloma cell lines against the NCATS MIPE library collection: ARP1_JJKsccF8 cell viability assay (AID 1918928; also: nearly all actives have a fitted effect of over 40% in size); settings: ARP1 myeloma cells viability, CellTiter-Glo ATP, 48 h; series mostly up to 45.8 µM
# Method in brief: as §2
structure (smiles),measurement,setting,value
CC=C(C)C(=O)O[C@H]1C(C)=C[C@]23C(=O)[C@@H](C=C(CO)[C@@H](O)[C@]12O)[C@H]1[C@@H](C[C@H]3C)C1(C)C,Potency,[1],5.26 µM (active)
same,Potency,[2],18.7 µM (active)
same,Potency,[3],11.8 µM (active)
same,Potency,[4],11.8 µM (active)
same,Potency,[5],0.209 µM (active)
Clc1ccc(CCC(Cn2ccnc2)Sc2c(Cl)cccc2Cl)cc1 (stereo not given),Potency,[1],23.5 µM (active)
same,Potency,[2],14.8 µM (active)
same,Potency,[3],13.2 µM (active)
same,Potency,[6],18.7 µM (active)
COc1ccc(-c2nc(N3CCOCC3)c3sc(CN(C)c4ncc(C(=O)NO)cn4)cc3n2)cn1,Potency,[7],0.0042 µM (active)
same,Potency,[2],0.001 µM (active)
same,Potency,[8],inactive
same,Potency,[3],0.001 µM (active)
same,Potency,[6],0.001 µM (active)
same,Potency,[4],0.001 µM (active)
Cc1ccc([C@@H]2O[C@H](CO)[C@@H](O)[C@H](O)[C@@H]2O)cc1Cc1ccc(-c2ccc(F)cc2)s1,Potency,[1],20.9 µM (active)
same,Potency,[2],18.7 µM (active)
same,Potency,[3],20.9 µM (active)
same,Potency,[4],16.6 µM (active)
CC=CCC(C)C(O)C1C(=O)NC(CC)C(=O)N(C)CC(=O)N(C)C(CC(C)C)C(=O)NC(C(C)C)C(=O)N(C)C(CC(C)C)C(=O)NC(C)C(=O)NC(C)C(=O)N(C)C(CC(C)C)C(=O)N(C)C(CC(C)C)C(=O)N(C)C(C(C)C)C(=O)N1C (stereo not given),Potency,[4],inactive
CN(C)Cc1cccc(N=C(c2ccccc2)c2c(O)[nH]c3cc(C(=O)N(C)C)ccc23)c1,Potency,[8],inactive
CC(=O)Oc1cc2c(s1)CCN(C(C(=O)C1CC1)c1ccccc1F)C2 (stereo not given),Potency,[1],3.32 µM (active)
same,Potency,[2],1.87 µM (active)
same,Potency,[6],1.18 µM (active)
CC=CCC=CCCC(=O)[C@H]1O[C@@H]1C(N)=O,Potency,[2],20.9 µM (active)
same,Potency,[3],26.4 µM (active)
same,Potency,[6],16.6 µM (active)
COc1cc(N2CCC(N3CCN(C)CC3)CC2)ccc1Nc1ncnc(Nc2ccccc2S(=O)(=O)C(C)C)n1,Potency,[3],inactive
CO[C@H]1C[C@@H]2CC[C@@H](C)[C@@](O)(O2)C(=O)C(=O)N2CCCC[C@@H]2C(=O)O[C@H]([C@@H](C)C[C@@H]2CC[C@H](O)[C@H](OC)C2)CC(=O)[C@H](C)C=C(C)[C@@H](O)[C@@H](OC)C(=O)[C@H](C)C[C@H](C)C=CC=CC=C1C,Potency,[6],16.6 µM (active)
Cc1c[nH]c(C=C2C(=O)Nc3ccccc32)c1CCC(=O)O,Potency,[1],inactive
same,Potency,[6],inactive
same,Potency,[4],18.7 µM (active)
CCCCCN(C)CCC(O)(P(=O)(O)O)P(=O)(O)O,Potency,[7],inactive
same,Potency,[3],inactive
same,Potency,[6],inactive
same,viability (% of DMSO),[5],78.6% (active)
c1ccc2c(-c3cnn4cc(-c5ccc(N6CCNCC6)cc5)cnc34)ccnc2c1,Potency,[7],11.8 µM (active)
C[C@H](NC(=O)c1sccc1OCc1ccc(Cl)cc1)c1ccccc1,Potency,[1],20.9 µM (active)
same,Potency,[3],inactive
same,Potency,[6],inactive
same,Potency,[4],inactive
COC(=O)C1=CO[C@@H](O)[C@@H]2C(CO)=CC[C@@H]12,Potency,[2],18.7 µM (active)
same,Potency,[6],23.5 µM (active)
CC(=NNC(=S)N1CCC1)c1ccccn1,Potency,[7],inactive
same,Potency,[2],0.001 µM (active)
same,Potency,[3],0.001 µM (active)
same,Potency,[5],inactive
O=C(O)c1c(Cl)c(Cl)c(Cl)c(Cl)c1-c1c2cc(I)c(=O)c(I)c-2oc2c(I)c(O)c(I)cc12,Potency,[1],14.8 µM (active)
same,Potency,[2],13.2 µM (active)
same,Potency,[3],8.33 µM (active)
same,Potency,[6],14.8 µM (active)
CCOC(CN1C(=O)[C@](CC(=O)Nc2ccc(C)cc2)(NC(=O)Nc2ccc(C)cc2)c2ccccc21)OCC,Potency,[7],inactive
same,Potency,[6],16.6 µM (active)
same,Potency,[5],16.6 µM (active)
CC(C)OC(=O)C(C)(C)Oc1ccc(C(=O)c2ccc(Cl)cc2)cc1,Potency,[7],10.5 µM (active)
same,Potency,[2],inactive
same,Potency,[3],inactive
same,Potency,[6],inactive
same,Potency,[4],inactive
NC1=N[C@@]2(c3cc(NC(=O)c4ccc(F)cn4)ccc3F)COC[C@@H]2CS1,Potency,[2],2.64 µM (active)
same,Potency,[3],1.87 µM (active)
same,Potency,[6],0.418 µM (active)
same,Potency,[4],3.32 µM (active)
same,viability (% of DMSO),[5],105% (active)
O=C(O)C=Cc1ccc(O)c(O)c1,Potency,[7],13.2 µM (active)
same,Potency,[6],20.9 µM (active)
same,Potency,[5],14.8 µM (active)
c1cc(-c2sc(-c3ccncc3)c(-c3ccncc3)c2-c2ccncc2)ccn1,Potency,[6],inactive
COc1cccc([C@@H](C)NCCCc2ccccc2Cl)c1,Potency,[7],inactive
same,Potency,[8],inactive
